# A selection: hits, their analogues and other compounds. The true share with any hit is near 5.3%.
# Tau ThT inhib: qHTS for Inhibitors of Tau Fibril Formation, Thioflavin T Binding | Microtubule-associated protein tau (Homo sapiens), P10636 | recombinant tau K18 P301L, heparin-induced fibrillization, ThT fluorescence | Potency, µM (doses to about 57.4 µM), for inactives: at the top dose activity, negative = inhibition, most hits filed as inhibitors | actives 2.1% (n = 270,000) | AID 1460, 2008; also: potency is read from the fitted curve at half-maximal effect; nearly all actives have a fitted effect of over 55% in size
# Target sequence (P10636 561-689 P618L limits assumed): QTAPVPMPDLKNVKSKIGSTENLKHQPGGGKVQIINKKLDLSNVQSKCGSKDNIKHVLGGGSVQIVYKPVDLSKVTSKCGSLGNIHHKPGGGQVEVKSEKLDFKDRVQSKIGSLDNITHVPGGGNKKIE
#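 Using a mix of unlabeled (15 uM) and Alexa 594-labeled (0.24 uM) tau K18 P301L, heparin-triggered fibrillization over 6 hr at 37 C was scored by ThT fluorescence.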
# Tau FP inhib: qHTS for Inhibitors of Tau Fibril Formation, Fluorescence Polarization; Microtubule-associated protein tau (Homo sapiens), P10636; Potency, µM (top dose mostly 57.7 µM), for the others: top-dose activity, negative = inhibition, actives largely listed as inhibitors; K18 P301L tau heparin fibrillization, Alexa594 FP, 6 h; actives 0.39% (n = 280,000); also: potency is read from the fitted curve at half-maximal effect; nearly all actives have a fitted effect of over 55% in size
#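 Recombinant K18 P301L […], labeled with Alexa 594 at 0.24 uM over 15 uM unlabeled; heparin inducer 20 uM final; 37 C, 6 hr; FP endpoint.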
# JMJD2E inh: qHTS Assay for Inhibitors of Human Jumonji Domain Containing 2E (JMJD2E); JMJD2E catalytic domain, FDH-coupled NADH fluorescence (FDH is formaldehyde dehydrogenase); actives 1.6% (n = 230,000); Lysine-specific demethylase 4E (Homo sapiens), B2RXH2; AID 2147, 2009; Potency, µM (doses to about 57.1 µM), for the others: at the highest dose activity change, negative = inhibition, hits mostly inhibitors; active = well fitted inhibition curve with a large enough effect, not every such curve was filed as active; inconclusive = small, poorly fitted or top-dose-only effect, or another doubt; inactive = no such curve, though single readings can be large or run the other way;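 also: potency is read from the fitted curve at half-maximal effect; 0% = wells with enzyme and -100% = buffer wells without enzyme; nearly all actives have a fitted effect of over 50% in size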
# Target sequence (B2RXH2 1-337 limits assumed): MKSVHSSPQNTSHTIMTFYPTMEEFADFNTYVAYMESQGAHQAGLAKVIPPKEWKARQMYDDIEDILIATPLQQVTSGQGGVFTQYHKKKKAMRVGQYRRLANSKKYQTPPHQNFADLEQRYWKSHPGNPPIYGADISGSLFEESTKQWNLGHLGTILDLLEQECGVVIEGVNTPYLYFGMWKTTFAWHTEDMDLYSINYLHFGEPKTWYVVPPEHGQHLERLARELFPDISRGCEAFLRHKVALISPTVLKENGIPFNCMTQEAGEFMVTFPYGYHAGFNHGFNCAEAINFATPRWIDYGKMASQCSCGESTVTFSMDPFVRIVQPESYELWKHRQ
# Sfp PPTase inh: qHTS Assay for Inhibitors of Bacillus subtilis Sfp phosphopantetheinyl transferase (PPTase); Potency, µM, without a hit: largest response in the series, negative = inhibition, actives largely listed as inhibitors; 4'-phosphopantetheinyl transferase ffp (Bacillus subtilis), Q9F4F7; actives 3.5% (n = 310,000); Biochemical Sfp PPTase activity, qHTS;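 also: the enzyme is Sfp with the accession as filed and its product quenches rhodamine fluorescence; potency is read from the fitted curve at half-maximal effect; 0% = enzyme reaction without inhibitor and -100% = no enzyme wells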
#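 After 15 min at room temperature with compound, 15 nM Sfp received 5 uM rhodamine-CoA plus 12.5 uM BHQ-2-ybbR (50 mM Hepes pH 7.6, 10 mM MgCl2). Rate came from the fluorescence difference over 30 min, ex 525/em 598 nm.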
# Tau fluor counter: Counterscreen qHTS for Inhibitors of Tau Fibril Formation, Fluorescence Polarization; tau K18 P301L (four-repeat tau fragment) Alexa594 fluorescence, heparin fibrillization; Potency, µM (highest dose often 57.7 µM), without a hit: at the highest dose activity change, negative = decrease; actives 0.93% (n = 280,000); also: potency is read from the fitted curve at half-maximal effect; nearly all actives have a fitted effect of over 55% in size
#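 Human K18 P301L tau (15 uM unlabeled plus 0.24 uM Alexa 594-labeled, final) in 100 mM sodium acetate pH 7 was mixed with compound and 20 uM heparin and incubated 6 hr at 37 C.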
# Coupling enz: qHTS Assay for Inhibitors of Fructose-1,6-bisphosphate Aldolase from Giardia Lamblia: Coupling assay counterscreen; AID 2472, 2010; activity change, negative = inhibition, % at 58.2 µM, hits read low; coupling enzyme system counterscreen, AmpLite Red fluorescence; actives 0.67% (n = 290,000); in the data active = activity change below about -30%
#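 Fluorescence at 525 nm excitation and 598 nm emission measured inhibition of the coupled detection system without aldolase. Compounds (at 57.5 uM final) were preincubated 10 min at room temperature with coupling enzyme reagent before a 20 min substrate/AmpLite Red step.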
# Numbers without * were called inactive; ? = inconclusive; · = no result shown; [ ] = another dose, or the depositor's remark. Unless noted, calls follow the shape of the dose curve; as a rule, active = well fitted curve in the direction sought with a large enough effect; inconclusive = small, poorly fitted or top-dose-only effect, or another doubt; inactive = no such curve, though single readings can be large; an effect the other way counts as inactive or inconclusive. Unless noted, % is scaled to controls: 0 for no effect and ±100 for the full control effect.
SMILES,Tau ThT inhib,Tau FP inhib,JMJD2E inh,Sfp PPTase inh,Tau fluor counter,Coupling enz
CCOCCCNC(=O)c1c(N)n(-c2ccc3c(c2)OCO3)c2nc3ccccc3nc12,-7%,4%,?,4%,-6%,-35*
CCC12CCCN3CCc4c(n(c5ccccc45)C(O)(C(=O)OC)C1)C32 (centres undefined),18µM*,?,?,-17%,?,-20
CC(=O)N1c2ccccc2CC1C(=O)N1CCN(c2cc(Cl)ccc2C)CC1 (centres undefined),-16%,11%,·,·,-10%,·
Cc1noc(C)c1-c1ccc2ncnc(NCC3CCN(C)CC3)c2c1,·,·,·,11%,·,-4
CCOc1ccc(Nc2c(S(=O)(=O)c3ccc(Cl)cc3)cnc3ccc(OC)cc23)cc1,-17%,-4%,·,·,-17%,·
C(=C\c1ccccc1)/CSc1ccccn1,-10%,2%,-3%,11%,-12%,-1
Cc1cc(=O)oc2c(O)c(O)ccc12,?,-23%,2.2µM*,45µM*,-27%,-36*
COC(C)(C)CCCC(C)C/C=C/C(C)=C/C(=O)O (centres undefined),3%,-4%,3%,8%,-3%,0
COc1ccc(CNC(=O)CSc2c3c(nc4ccc(Cl)cc24)CCCC3)cc1,-17%,-7%,·,·,-9%,·
COc1ccc(C2C(C(=O)c3ccc(C)o3)=C(O)C(=O)N2Cc2ccco2)cc1OC (centres undefined),·,·,·,45µM*,·,·
O=C(NCCN1CCOCC1)NC1(C(F)(F)F)Oc2ccc(Cl)cc2O1 (centres undefined),?,-13%,3.2µM*,-34%,-15%,-1
COc1ccc(C2/C=C\CN(S(=O)(=O)c3ccc(C)cc3)C(Cc3ccccc3)C(=O)N2Cc2ccc(F)cc2)cc1 (centres undefined),·,·,·,-5%,·,3
CC(=O)c1cccc(OCC(=O)c2cc(C)n(-c3cc(C)on3)c2C)c1,-11%,1%,6%,-8%,-6%,-34*
CCN(CC)c1ccc(NC(=O)Cn2c3ncccc3c(=O)n2-c2ccccc2)c(C)c1,-3%,6%,·,·,-23%,·
COc1ccc(-c2csc(/C(C#N)=C(\O)CSc3nccn3C)n2)cc1OC,18µM*,-3%,?,?,?,-15
CCCCC(=O)NC(=S)NNC(=O)CC#N,-14%,1%,-6%,10µM*,-9%,0
CC(C)c1cc(C(C)C)c(S(=O)(=O)Nc2cccc3cccnc23)c(C(C)C)c1,·,·,·,-1%,·,-10
Cc1ccccc1OCCNc1cc(N2CCNCC2)ccc1[N+](=O)[O-],16µM*,?,4%,-2%,?,2
CC(=O)c1ccc2c(c1)N(CCCN1CCN(CCO)CC1)c1ccccc1S2,·,·,·,-9%,·,·
CCOC(=O)c1c(N)sc2c1CCC(C)C2 (centres undefined),?,-14%,?,50µM*,?,0
CCOC(=O)c1c(-c2ccc(C)o2)csc1NC(=S)NC(=O)N(C)C,?,-6%,-7%,56µM*,?,1
Cc1c(Cl)cccc1-n1ncc(C(=O)Nc2ccc3c(c2)OCCO3)c1C1CCN(C(=O)OC(C)(C)C)CC1,-16%,2%,·,·,?,·
Cc1ccc(NC(=O)CSC2=C(C#N)C(c3ccco3)C3=C(CCCC3=O)N2)cc1 (centres undefined),-15%,3%,?,10µM*,-27%,-3
CCc1ccc2oc(-c3cc(NC(=O)c4cc([N+](=O)[O-])ccc4N4CCOCC4)ccc3Cl)nc2c1,?,-10%,·,·,?,·
Cc1onc(-c2ccccc2)c1C(=O)N(Cc1ccco1)Cc1cccs1,-12%,8%,-5%,40µM*,-3%,-35*
SMILES,Tau ThT inhib,Tau FP inhib,JMJD2E inh,Sfp PPTase inh,Tau fluor counter,Coupling enz
COc1ccc(NC(=S)N(CCc2c(C)[nH]c3ccc(C)cc23)Cc2ccco2)cc1,?,?,-12%,19%,14µM*[quencher],1
CC(=O)N1CCc2nc3sc(C(=O)c4ccc(F)cc4)c(N)c3c(C(F)(F)F)c2C1,4.5µM*,8%,·,·,-14%,·
CC[C@H]1[C@@H]2C=C[C@@H]3[C@H]4C/C=C\C(=O)NCCC[C@@H]5NC(=O)C(=C5O)C(=O)CC[C@@H]4C[C@@H]3[C@H]2C[C@H]1C,-1%,-7%,·,-5%,-4%,-1
COc1cccc(/C=N/NC(=O)CNC(=O)c2cccs2)c1O,-11%,6%,8.9µM*,10%,7%,1
C[C@@H]1CC[C@H]2C(=O)NC[C@@H](O)CN2[C@@H]1c1ccc(Br)cc1,-19%[11.5 µM],-15%[11.6 µM],·,5%,-23%[11.6 µM],0
O=C1C[C@@H](O)[C@@H](O)[C@@H]2[C@H]3C(=O)N(c4ccc(F)cc4F)C(=O)[C@@H]3CC[C@@H]12,-9%[11.5 µM],-6%[11.6 µM],·,25%,0%[11.6 µM],-2
COc1ccc2c(c1)c(=O)c(C(=O)c1ccc(F)cc1)cn2CC(=O)Nc1ccc2c(c1)OCO2,?,-11%,·,·,-27%,·
O=C1C(Cl)=C(NC2CCc3ccccc32)C(=O)c2ncccc21 (centres undefined),13µM*,?,5µM*,45µM*,?,-7
COc1cc(/C=N/N2C(=O)CSC2=S)cc(Br)c1O,13µM*,?,?,-6%,?,-4
Cc1nn(CCc2nc(-c3ccco3)cs2)c2[nH]c(=O)cc(C(F)(F)F)c12,25µM*,?,?,?,-16%,7
C=C(C(=O)O)[C@@H]1CC[C@@]2(C)CCC[C@](C)(O)[C@@H]2C1,-2%,-7%,2%,9%,-3%,2
O=C(CSc1nc2c([nH]c3ccccc32)c(=O)n1-c1ccc(F)cc1)NC1CCCCC1,10%,-6%,·,·,1%,·
C/C(CC(=O)N1CCN(C=O)CC1)=N\NC(=O)c1cc2ccccc2cc1O,25µM*,?,28µM*,-28%,?,-12
C=CCOC(=O)C1=C(C)NC(SCC(=O)Nc2ccc(C)c(Cl)c2)=C(C#N)C1c1ccco1 (centres undefined),-12%,?,?,35µM*,?,0
CCOC(=O)C(NC(C)=O)(N1CCc2ccccc2C1)C(F)(F)F (centres undefined),25µM*,?,4%,9%,-15%,2
COc1cccc2c1C(=O)c1c(O)c3c(c(O)c1C2=O)C[C@@](O)(C(=O)CO)C[C@@H]3O[C@@H]1C[C@H](N)[C@H](O)[C@H](C)O1,13µM*,?,22µM*,-7%,10%,-15
Cc1cccnc1NC(=S)Nc1ncccc1C,-10%,4%,?,-21%,-11%,-1
Cc1nn(-c2ccccc2)c(Cl)c1/C=N/N1CCN(c2ccccn2)CC1,?,2%,0%,19%,-8%,0
Cc1ccc(-n2c(-c3ccncc3)n[nH]c2=S)cc1,-4%,-6%,0%,-6%,-3%,10
Cc1ccc(N(CC(=O)Nc2ccccc2C(=O)NCc2ccco2)S(=O)(=O)c2ccccc2)cc1C,-8%,?,?,18%,?,-3
COc1ccccc1C1C(C(=O)Nc2ccccc2)=C(C)Nc2nc(-c3ccccc3)nn21 (centres undefined),2%,10%,·,·,?,·

# Screening results (PubChem BioAssay)
